Measured values reported in PubChem BioAssay (NCATS).
Inconclusive results are not listed. Where a call stands in place of a potency, no number is given. The source made the active and inactive calls. Calls come from the whole dose curve; as a rule, active = well fitted inhibition curve with a large enough effect; inconclusive = small, poorly fitted or top-dose-only effect; inactive = flat fitted curve, though single readings scatter.

Assays:
Test in all cases: qHTS profiling for inhibitors of Plasmodium falciparum proliferation (AID 504749); note: nearly all actives have a fitted effect of over 60% in size
Conditions in all cases: P. falciparum in erythrocytes, SYBR Green DNA, 72 h; series mostly up to 28.7 µM
CP247 = tested on: CP247
Summary of the method: (§1)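 P. falciparum-infected erythrocytes (0.3% parasitemia, 2.5% hematocrit) incubated with compound 72 h at 37 C, 5% CO2. Parasite DNA detected by SYBR Green after lysis, overnight at room temperature; normalised to 0.29 uM artemisinin and DMSO.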

CP250 = tested on: CP250
Summary of the method: as §1

CP252 = tested on: CP252
Summary of the method: as §1

CP256 = tested on: CP256
Summary of the method: as §1

CP260 = tested on: CP260
Summary of the method: as §1

CP262 = tested on: CP262
Summary of the method: as §1

CP265 = tested on: CP265
Summary of the method: as §1

CP266 = tested on: CP266
Summary of the method: as §1

CP268 = tested on: CP268
Summary of the method: as §1

CP269 = tested on: CP269
Summary of the method: as §1

CP286 = tested on: CP286
Summary of the method: as §1

CP291 = tested on: CP291
Summary of the method: as §1

CP297 = tested on: CP297
Summary of the method: as §1

CP305 = tested on: CP305
Summary of the method: as §1

CP315 = tested on: CP315
Summary of the method: as §1

CP325 = tested on: CP325
Summary of the method: as §1

CP329 = tested on: CP329
Summary of the method: as §1

CP335 = tested on: CP335
Summary of the method: as §1

DFO2036 = tested on: DFO2036
Summary of the method: as §1

DIV14 = tested on: DIV14
Summary of the method: as §1
Potency is the fitted concentration of half-maximal effect.

SMILES | Potency (CP247) | Potency (CP250) | Potency (CP252) | Potency (CP256) | Potency (CP260) | Potency (CP262) | Potency (CP265) | Potency (CP266) | Potency (CP268) | Potency (CP269) | Potency (CP286) | Potency (CP291) | Potency (CP297) | Potency (CP305) | Potency (CP315) | Potency (CP325) | Potency (CP329) | Potency (CP335) | Potency (DFO2036) | Potency (DIV14)
CC(=O)Nc1ccc(CC(=O)O)cc1 | inactive | inactive | inactive | inactive | inactive | inactive | inactive | inactive | inactive | inactive | inactive | inactive | inactive | inactive | inactive | inactive | inactive | inactive | inactive | inactive
CCOc1cc(OCC)c(C(=O)CCC(=O)O)cc1OCC | inactive | inactive | inactive | inactive | inactive | inactive | inactive | inactive | inactive | inactive | inactive | inactive | inactive | inactive | inactive | inactive | inactive | inactive | inactive | inactive
CC(C)Cn1cnc2c1c(=O)n(C)c(=O)n2C | inactive | inactive | inactive | inactive | inactive | inactive | inactive | inactive | inactive | inactive | inactive | inactive | inactive | inactive | inactive | inactive | inactive | inactive | inactive | inactive
Cc1ccccc1OCC(O)CO (configuration not stated) | inactive | inactive | inactive | inactive | inactive | inactive | inactive | inactive | inactive | inactive | inactive | inactive | inactive | inactive | inactive | inactive | inactive | inactive | inactive | inactive
CC[C@H](c1ccc(O)cc1)[C@@H](CC)c1ccc(O)cc1 | inactive | inactive | inactive | inactive | inactive | inactive | inactive | inactive | inactive | inactive | inactive | inactive | inactive | inactive | inactive | inactive | inactive | inactive | inactive | inactive
O=C(O)Cc1csc(-c2ccc(Cl)cc2)n1 | inactive | inactive | inactive | inactive | inactive | inactive | inactive | inactive | inactive | inactive | inactive | inactive | inactive | inactive | inactive | inactive | inactive | inactive | inactive | inactive
CC(=O)NO | inactive | inactive | inactive | inactive | inactive | inactive | inactive | inactive | inactive | inactive | inactive | inactive | inactive | inactive | inactive | inactive | inactive | inactive | inactive | inactive
O=S(=O)(O)c1ccc(O)cc1 | inactive | inactive | inactive | inactive | inactive | inactive | inactive | inactive | inactive | inactive | inactive | inactive | inactive | inactive | inactive | inactive | inactive | inactive | inactive | inactive
CC(=O)Nc1ccc(OCC(O)CNC(C)C)cc1 (configuration not stated) | inactive | inactive | inactive | inactive | inactive | inactive | inactive | inactive | inactive | inactive | inactive | inactive | inactive | inactive | inactive | inactive | inactive | inactive | inactive | inactive
O=C(NCCc1c[nH]c2ccccc12)c1cccnc1 | inactive | inactive | inactive | inactive | inactive | inactive | inactive | inactive | inactive | inactive | inactive | inactive | inactive | inactive | inactive | inactive | inactive | inactive | inactive | inactive
CCCCC(CC)COC(=O)/C=C/c1ccc(OC)cc1 (configuration not stated) | inactive | inactive | inactive | inactive | inactive | inactive | inactive | inactive | inactive | inactive | inactive | inactive | inactive | inactive | inactive | inactive | inactive | inactive | inactive | inactive
CCOC(=O)[C@H](CCc1ccccc1)N[C@@H](C)C(=O)N1[C@H](C(=O)O)C[C@H]2CCCC[C@@H]21 | inactive | inactive | inactive | inactive | inactive | inactive | inactive | inactive | inactive | inactive | inactive | inactive | inactive | inactive | inactive | inactive | inactive | inactive | inactive | inactive
Oc1ccccc1C=NCc1ccccc1 | inactive | inactive | inactive | inactive | inactive | inactive | inactive | inactive | inactive | inactive | inactive | inactive | inactive | inactive | inactive | inactive | inactive | inactive | inactive | inactive
Cc1cccc(C)c1NC(=O)CN1CCCCCC1 | inactive | inactive | inactive | inactive | inactive | inactive | inactive | inactive | inactive | inactive | inactive | inactive | inactive | inactive | inactive | inactive | inactive | inactive | inactive | inactive
Cc1c(-c2ccccc2)oc2c(C(=O)OCCN3CCCCC3)cccc2c1=O | inactive | inactive | inactive | inactive | inactive | inactive | inactive | inactive | inactive | inactive | inactive | inactive | inactive | inactive | inactive | inactive | inactive | inactive | inactive | inactive
O[C@@H](c1cc(C(F)(F)F)nc2c(C(F)(F)F)cccc12)[C@H]1CCCCN1 | 70.8 nM (active) | 63.1 nM (active) | 31.6 nM (active) | 63.1 nM (active) | 31.6 nM (active) | 190 nM (active) | 35.5 nM (active) | 601 nM (active) | 151 nM (active) | 53.6 nM (active) | 112 nM (active) | 151 nM (active) | 107 nM (active) | 213 nM (active) | 169 nM (active) | 135 nM (active) | 269 nM (active) | 107 nM (active) | 35.5 nM (active) | 33.8 nM (active)
Cl/C(=C\n1cncn1)c1ccc(Cl)cc1Cl | inactive | inactive | inactive | inactive | inactive | inactive | inactive | inactive | inactive | inactive | inactive | inactive | inactive | inactive | inactive | inactive | inactive | inactive | inactive | inactive
COc1cc(C(=O)NCc2ccc(OCCN(C)C)cc2)cc(OC)c1OC | inactive | inactive | inactive | inactive | inactive | inactive | inactive | inactive | inactive | inactive | inactive | inactive | inactive | inactive | inactive | inactive | inactive | inactive | inactive | inactive
CCCCCCCCCCCCCC[N+](C)(C)Cc1ccccc1 | 5620 nM (active) | 11200 nM (active) | 7940 nM (active) | 7940 nM (active) | 5010 nM (active) | 4260 nM (active) | 8910 nM (active) | 10700 nM (active) | 6750 nM (active) | 4780 nM (active) | 3160 nM (active) | 4780 nM (active) | 5360 nM (active) | 5360 nM (active) | 10700 nM (active) | 5360 nM (active) | 4780 nM (active) | 4780 nM (active) | 7940 nM (active) | 4780 nM (active)
COc1ccc(/C=N/NC(=O)c2ccncc2)cc1OC | inactive | inactive | inactive | inactive | inactive | inactive | inactive | inactive | inactive | inactive | inactive | inactive | inactive | inactive | inactive | inactive | inactive | inactive | inactive | inactive
COc1cc(NS(=O)(=O)c2ccc(N)cc2)ncn1 | inactive | inactive | inactive | inactive | inactive | inactive | inactive | inactive | inactive | inactive | inactive | inactive | inactive | inactive | inactive | inactive | inactive | inactive | inactive | inactive
COc1ccc(-c2cc(C(F)F)nn2-c2ccc(S(N)(=O)=O)cc2)cc1F | inactive | inactive | inactive | inactive | inactive | inactive | inactive | inactive | inactive | inactive | inactive | inactive | inactive | inactive | inactive | inactive | inactive | inactive | inactive | inactive
NS(=O)(=O)c1ccc(Cl)c(S(N)(=O)=O)c1 | inactive | inactive | inactive | inactive | inactive | inactive | inactive | inactive | inactive | inactive | inactive | inactive | inactive | inactive | inactive | inactive | inactive | inactive | inactive | inactive
O=C(O)C(Cc1cc(I)c(O)c(I)c1)c1ccccc1 (configuration not stated) | inactive | inactive | inactive | inactive | inactive | inactive | inactive | inactive | inactive | inactive | inactive | inactive | inactive | inactive | inactive | inactive | inactive | inactive | inactive | inactive
NC(=O)n1c(O)c(C(=O)c2cccs2)c2cc(Cl)ccc21 | inactive | inactive | inactive | inactive | inactive | inactive | inactive | inactive | inactive | inactive | inactive | inactive | inactive | inactive | inactive | inactive | inactive | inactive | inactive | inactive
CCCCCCCCCCCCSCCOCCO | inactive | inactive | inactive | inactive | inactive | inactive | inactive | inactive | inactive | inactive | inactive | inactive | inactive | inactive | inactive | inactive | inactive | inactive | inactive | inactive
CCCCNc1ccc(C(=O)OCCOCCOCCOCCOCCOCCOCCOCCOCCOC)cc1 | inactive | inactive | inactive | inactive | inactive | inactive | inactive | inactive | inactive | inactive | inactive | inactive | inactive | inactive |  | inactive | inactive | inactive | inactive | 
c1ccc(CC2=NCCN2)cc1 | inactive | inactive | inactive | inactive | inactive | inactive | inactive | inactive | inactive | inactive | inactive | inactive | inactive | inactive | inactive | inactive | inactive |  | inactive | inactive
